Data reported in PubChem BioAssay AID1159580 (chemical genetic matrix, 2015).
Values joined by “and” are separate entries in the source; they are usually repeats but may differ in a detail not shown here. Equal values may be shown once. Out of some 5,500 compounds screened, about 2,000 (36%) were called active. Roughly 18% stayed inconclusive and do not appear here. Cut-off read from the data, not from the text of the source: active = normalized growth mostly below about 0.91 (no sharp cut-off); inconclusive = no clear call, values can overlap the other calls; inactive = mostly above about 0.92. Some of the results follow.

Experiment: chemical genetic growth profiling, strain panel (AID 1159580);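 note: tested at 20 µM; growth read once vehicle control cultures reached saturation at 30 °C; 1 = growth at the plate median or of vehicle wells; lower values mean less growth of the strain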
Details: growth OD

Measured: normalized growth

CC[C@H]1OC(=O)[C@H](C)[C@@H](O[C@H]2C[C@@](C)(OC)[C@@H](O)[C@H](C)O2)[C@H](C)[C@@H](O[C@@H]2O[C@H](C)C[C@H](N(C)C)[C@H]2O)[C@](C)(O)C[C@@H](C)CN(C)[C@H](C)[C@@H](O)[C@]1(C)O
inactive: S. cerevisiae deletion strains, locus YAL013W, strain DEP1, hits give low values 0.993 | S. cerevisiae deletion strains, locus YBR021W, strain FUR4, hits give low values 0.96 | S. cerevisiae deletion strains, locus YBR229C, strain ROT2, hits give low values 0.988 | S. cerevisiae deletion strains, locus YCL029C, strain bik1, hits give low values 0.962 | S. cerevisiae deletion strains, locus YDL035C, strain GPR1, hits give low values 0.969 | S. cerevisiae deletion strains, locus YDL074C, strain BRE1, hits give low values 1.01 | S. cerevisiae deletion strains, locus YDL101C, strain DUN1, hits give low values 0.987 | S. cerevisiae deletion strains, locus YDL134C, strain PPH21, hits give low values 0.993 | S. cerevisiae deletion strains, locus YDL185W, strain tfp1, hits give low values 0.962 | S. cerevisiae deletion strains, locus YDL192W, strain arf1, hits give low values 0.96 | S. cerevisiae deletion strains, locus YDR101C, strain arx1, hits give low values 0.972 | S. cerevisiae deletion strains, locus YDR150W, strain NUM1, hits give low values 1 | S. cerevisiae deletion strains, locus YDR162C, strain NBP2, hits give low values 1.01 | S. cerevisiae deletion strains, locus YDR318W, strain mcm21, hits give low values 0.948 | S. cerevisiae deletion strains, locus YDR388W, hits give low values 0.978 | S. cerevisiae deletion strains, locus YDR502C, strain sam2, hits give low values 0.984 | S. cerevisiae deletion strains, locus YEL061C, strain CIN8, hits give low values 0.996 | S. cerevisiae deletion strains, locus YER110C, hits give low values 0.972 | S. cerevisiae deletion strains, locus YER155C, strain BEM2, hits give low values 0.991 | S. cerevisiae deletion strains, locus YER167W, strain BCK2, hits give low values 0.964 | S. cerevisiae deletion strains, locus YGL078C, strain dbp3, hits give low values 0.979 | S. cerevisiae deletion strains, locus YGL086W, strain mad1, hits give low values 0.951 | S. cerevisiae deletion strains, locus YGL248W, strain PDE1, hits give low values 0.992 | S. cerevisiae deletion strains, locus YGR078C, strain PAC10, hits give low values 1.02 | S. cerevisiae deletion strains, locus YGR135W, strain pre9, hits give low values 0.986 | S. cerevisiae deletion strains, locus YGR229C, strain SMI1, hits give low values 0.988 | S. cerevisiae deletion strains, locus YGR252W, strain gcn5, hits give low values 0.876 | S. cerevisiae deletion strains, locus YHR030C, strain SLT2, hits give low values 0.988 and 0.962 | S. cerevisiae deletion strains, locus YHR079C, strain IRE1 (second series), hits give low values 0.965 | S. cerevisiae deletion strains, locus YHR079C, strain IRE1, hits give low values 0.965 | S. cerevisiae deletion strains, locus YHR094C, strain hxt1, hits give low values 0.969 | S. cerevisiae deletion strains, locus YHR129C, strain ARP1, hits give low values 0.996 | S. cerevisiae deletion strains, locus YHR200W, strain rpn10, hits give low values 0.977 | S. cerevisiae deletion strains, locus YIL066C, strain RNR3, hits give low values 0.987 | S. cerevisiae deletion strains, locus YIL073C, strain SPO22, hits give low values 0.895 | S. cerevisiae deletion strains, locus YIL125W, strain kgd1, hits give low values 0.983 | S. cerevisiae deletion strains, locus YIR030C, strain dcg1, hits give low values 0.975 | S. cerevisiae deletion strains, locus YJL095W, strain BCK1, hits give low values 1.03 and 0.999 | S. cerevisiae deletion strains, locus YJL134W, strain LCB3, hits give low values 0.992 | S. cerevisiae deletion strains, locus YJL168C, strain set2, hits give low values 0.979 | S. cerevisiae deletion strains, locus YJL187C, strain SWE1 (second series), hits give low values 0.993 | S. cerevisiae deletion strains, locus YJR043C, strain POL32, hits give low values 0.966 | S. cerevisiae deletion strains, locus YJR066W, strain TOR1, hits give low values 0.956 | S. cerevisiae deletion strains, locus YJR075W, strain HOC1, hits give low values 1 | S. cerevisiae deletion strains, locus YKL009W, strain mrt4, hits give low values 0.992 | S. cerevisiae deletion strains, locus YKL068W, hits give low values 0.995 | S. cerevisiae deletion strains, locus YKL085W, strain MDH1 (second series), hits give low values 0.974 | S. cerevisiae deletion strains, locus YKL085W, strain MDH1, hits give low values 0.974 | S. cerevisiae deletion strains, locus YKL190W, strain CNB1, hits give low values 0.996 | S. cerevisiae deletion strains, locus YKR001C, strain vps1, hits give low values 0.961 | S. cerevisiae deletion strains, locus YLR039C, strain RIC1, hits give low values 0.965 | S. cerevisiae deletion strains, locus YLR058C, strain SHM2, hits give low values 0.992 | S. cerevisiae deletion strains, locus YLR102C, strain apc9, hits give low values 0.976 | S. cerevisiae deletion strains, locus YLR113W, strain HOG1, hits give low values 0.986 | S. cerevisiae deletion strains, locus YLR262C, strain YPT6, hits give low values 0.999 | S. cerevisiae deletion strains, locus YLR268W, strain sec22, hits give low values 0.994 | S. cerevisiae deletion strains, locus YLR330W, strain CHS5, hits give low values 0.991 | S. cerevisiae deletion strains, locus YLR342W, strain FKS1 (second series), hits give low values 0.963 | S. cerevisiae deletion strains, locus YLR371W, strain rom2, hits give low values 0.964 | S. cerevisiae deletion strains, locus YLR418C, strain cdc73, hits give low values 1.03 | S. cerevisiae deletion strains, locus YML016C, strain PPZ1, hits give low values 0.991 | S. cerevisiae deletion strains, locus YML032C, strain rad52, hits give low values 0.942 | S. cerevisiae deletion strains, locus YML124C, strain tub3, hits give low values 0.984 | S. cerevisiae deletion strains, locus YMR078C, strain ctf18, hits give low values 0.964 | S. cerevisiae deletion strains, locus YMR223W, strain ubp8, hits give low values 0.949 | S. cerevisiae deletion strains, locus YMR263W, strain SAP30, hits give low values 1 | S. cerevisiae deletion strains, locus YMR307W, strain GAS1, hits give low values 0.788 | S. cerevisiae deletion strains, locus YNL067W, strain RPL9B, hits give low values 1.01 | S. cerevisiae deletion strains, locus YNL128W, strain TEP1, hits give low values 1 | S. cerevisiae deletion strains, locus YNL153C, strain GIM3, hits give low values 1.03 | S. cerevisiae deletion strains, locus YNL183C, strain NPR1, hits give low values 0.92 | S. cerevisiae deletion strains, locus YNL233W, strain BNI4, hits give low values 1.01 | S. cerevisiae deletion strains, locus YNL250W, strain rad50, hits give low values 0.978 | S. cerevisiae deletion strains, locus YNL271C, strain bni1, hits give low values 0.976 | S. cerevisiae deletion strains, locus YNL298W, strain CLA4, hits give low values 0.972 | S. cerevisiae deletion strains, locus YNL307C, strain MCK1, hits give low values 0.945 | S. cerevisiae deletion strains, locus YNL322C, strain KRE1, hits give low values 0.995 | S. cerevisiae deletion strains, locus YNR052C, strain pop2, hits give low values 0.957 | S. cerevisiae deletion strains, locus YOL006C, strain TOP1, hits give low values 0.951 | S. cerevisiae deletion strains, locus YOL012C, strain htz1 1.44 | S. cerevisiae deletion strains, locus YOL147C, strain pex11, hits give low values 0.981 | S. cerevisiae deletion strains, locus YOR061W, strain CKA2, hits give low values 0.972 | S. cerevisiae deletion strains, locus YOR069W, strain VPS5, hits give low values 0.989 | S. cerevisiae deletion strains, locus YOR136W, strain idh2, hits give low values 0.969 | S. cerevisiae deletion strains, locus YOR144C, strain elg1, hits give low values 0.976 | S. cerevisiae deletion strains, locus YOR184W, strain ser1, hits give low values 0.973 | S. cerevisiae deletion strains, locus YOR231W, strain MKK1, hits give low values 0.968 | S. cerevisiae deletion strains, locus YOR316C, strain cot1, hits give low values 0.978 | S. cerevisiae deletion strains, locus YPL055C, strain LGE1, hits give low values 1.01 | S. cerevisiae deletion strains, locus YPL241C, strain CIN2, hits give low values 0.994 | S. cerevisiae deletion strains, locus YPL256C, strain CLN2, hits give low values 0.963 | S. cerevisiae deletion strains, locus YPR119W, strain clb2, hits give low values 0.981 | S. cerevisiae deletion strains, locus YPR141C, strain kar3, hits give low values 0.98 | S. cerevisiae deletion strains, locus YPR163C, strain tif3, hits give low values 0.974 | S. cerevisiae deletion strains, locus YPR167C, strain met16, hits give low values 0.984 | S. cerevisiae deletion strains, strain wtn01, hits give low values 0.978 | S. cerevisiae strains, strain wild type, hits give low values 0.982
